Results as given in PubChem BioAssay AID1508600 (Functional Genomics Laboratory (NCATS/FGL), 2020).
Out of some 53,000 sequences screened, about 3,700 (7%) were called active.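 How the source made its calls: active means gene knockdowns whose robust z-score for IL-1 alpha signal is at least 2 or at most -2, so actives lie on both sides; inactive means the rest.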 The sample as a whole holds a higher share of actives than the screen did.

Assay: Components of the Cytosolic LPS Sensing Pathway: Gene Identification via Genome-wide siRNA Screen
Conditions: RAW264.7 macrophages, IL-1a HTRF, actives lie on both sides, screened at 100 nM (by protocol), cells primed 5 h with Pam3CSK4 first
Description: Non-canonical inflammasome activation by cytosolic LPS is a critical component of the host response to Gram-negative bacterial infection, however we lack a comprehensive understanding of the cellular processes that control this pathway. Here we describe a genome-wide siRNA screen to identify genes regulating the mouse macrophage IL-1 alpha response to cytosolic LPS.
RAW264.7 cells were maintained in complete DMEM media, comprising DMEM with 4.5 g/L glucose, 10% FBS (Gemini Bio-Products, West Sacramento, CA), 2 mM Glutamine (Lonza) and 20 mM HEPES (Lonza), hereafter complete DMEM.
The RNAi screen was conducted in 384-well format using the Ambion Silencer Mouse Genome siRNA Library (#4391425), which consists of three unique, nonoverlapping, nonpooled siRNAs for each of 17,000 gene targets. siRNA reagents ([…]) were stamped into 384-well white flat-bottom microplates (Corning, 3570) using a Velocity11 VPrep liquid handling system (Agilent) integrated into a BioCel robotic platform (Agilent) in columns 1-22, leaving columns 23-24 empty for negative (Ambion, Negative control #1) and positive (mouse Casp4) controls, respectively. The median value of each plate's negative control column was used to normalize sample wells, and the positive control was used to assess transfection efficiency and assay performance.
Lipofectamine RNAiMAX Transfection Reagent ([…]; Invitrogen) was added in […] serum-free, antibiotic-free media to plate wells using a Thermo Scientific Matrix WellMate and Microplate Stacker. Plates were incubated for 45 min at room temperature to allow for the sufficient formation of siRNA-lipid complexes. Cells were seeded at a density of 1x10^4 cells per well in 20 microL media containing 20% (vol/vol) FBS without antibiotics. The final concentration of siRNA in each well was 100 nM. Cells were cultured for 48h at 37 degrees C in 5% CO2 before addition of […] of TLR ligand Pam3CSK4 for 5 hours. The medium was then removed, replaced with […] growth media and cell were transfected with […] of LipidA and TransIT-TKO (Mirus) for 24 hour. At the end of the LipidA treatment, […] of supernatant was transferred to a 384 Greiner Bio-one non-binding low volume plate and […] of IL-1a HTRF reagent (Cisbio, 62MIL1APEH) was added and incubated at room temperature overnight. The plates were read on an EnVision plate reader (PerkinElmer). Cell viability was measured by adding 20ul Cell Titer Glo to the original plate and running a luminescence read on the EnVision. The quantified IL-1a signal for each siRNA gene-targeted well was divided by the median of the negative control wells and multiplied by 100 to achieve a negative control normalized value for each well/siRNA. This normalized value was then used to generate a robust z-score by first taking the log of each value and then by subtracting the median and dividing by the […].

Sequence	z-score
GCGACACCACUGAUGACGATT against Gga2	-0.473 (inactive)
GCAUACAGCUCAACAGUCATT against Padi2	-0.51 (inactive)
CCAAACUUAAACAUGUUGUTT against Ddx21	0.364 (inactive)
GGCAUCAAAGACAAUACAATT against Vmn1r15	3.19 (active)
CCGGAUGGGAAUCGCUAAATT against Slc22a13b	2.17 (active)
GCCAUAGCUAUUGUCAUUCTT against Mmp16	0.441 (inactive)
GGAUACGAUUGAACGGCUGTT against Rac3	-0.566 (inactive)
CCUGGAUACCUUCAACUAUTT against Galnt14	-0.209 (inactive)
GGCUUGCUGAUUAAAGAUGTT against Strbp	-0.544 (inactive)
GGAUGCGCUGAUAUCAGUATT against Olfr370	1.3 (inactive)
GGAAUGUGAAGAAGAAAUUTT against Dnttip2	2.03 (active)
GGCAUAUCCUCCUUAUCCATT against Dazl	-2.2 (active)
GGAAGACUUUGGCUUUGAATT against Tfpt	-0.165 (inactive)
GGCAGCUAUUGCUCUGGAATT against 5730596B20Rik	-0.293 (inactive)
GGAUCUGGCGGUUACUAAGTT against Gm867	0.776 (inactive)
GGAGUUUGUCUUCUCUUUCTT against Foxf1	0.0377 (inactive)
GGACAAUUACAUCCAGCCUTT against 2610528J11Rik	-2.11 (active)
GCCUUUCAUGGAUUAACCUTT against Gsdmc	-2.03 (active)
GGAAGUUUUUGAGAAUGGGTT against Ppp3cc	-0.38 (inactive)
GGUGGCUCUCCAAGUUCUATT against Uchl4	-0.279 (inactive)
GGUAAAAUUCCAGAGUUGUTT against Serpinb9	-0.412 (inactive)
CCUUCACCUGGCUAUUAGATT against Kif12	-0.14 (inactive)

Sequence	z-score
GCACCAUGUAUACAAAAGATT against Pcdhb3	0.0679 (inactive)
GCUGUUUUCUUUCCAUUUCTT against Olfr981	-1.1 (inactive)
GGACUUUCUAAGGGUAAAATT against Luzp1	-0.0646 (inactive)
GGAGCUGAUAGGACUGAUGTT against Snap47	2.16 (active)
GGAAGAGUGACUUGUGCAATT against Slc28a2	0.0125 (inactive)
GGAAGAUCAUAAUGGACAGTT against Pcsk9	6.01 (active)
CGGAUAUGAAUUUUUUGCUTT against Ppp1cb	0.116 (inactive)
GCAUGACUCUCAGGUCAAGTT against Lman2	1.54 (inactive)
GGCUGUUACAAGAACGUAGTT against 5031434C07Rik	-1.99 (inactive)
GGUCCCAGCAUGUUUACGUTT against Slc2a12	3.04 (active)
GGUACACAUGAGACAAUAUTT against Whamm	-2.18 (active)
GCUUCACCUGACAAUGACUTT against Tsc22d3	1.2 (inactive)
GCGGAAGCGUGAAUCCAAATT against Tigd3	3.13 (active)
CCGGAGUUAUACCGUAAGATT against Plaur	-0.671 (inactive)
CCGAAUCGUCCUAAACCAATT against Cyp11a1	0.284 (inactive)
GGCCAUGCUGAAAGUAUUUTT against Olfr561	-1.46 (inactive)
GGAAUCAGCAAACUCAACCTT against Rnase11	-0.748 (inactive)
GGAAAAAAUACCAGAAACATT against Klre1	-2.68 (active)
CCAAGAUGCACAGUGAUAATT against Pknox2	-0.925 (inactive)
GCAGCUUGAGUUCUCGAAUTT against BC049715	0.971 (inactive)
GGCUUAUGACGAAUUAGUCTT against Ubn2	0.274 (inactive)
CCCUCUACACUAUACCACATT against Olfr347	-0.498 (inactive)

Sequence	z-score
GGGUGUUUGGAGAUUGUGUTT against Heatr3	-2.93 (active)
CCUGACAGUACCAAAAAAUTT against Pax4	-0.599 (inactive)
GGCUCACAGGACCUAUUUCTT against Col6a6	-3.15 (active)
GCGAUUGAUGAAUUUCGACTT against Atp9b	0.616 (inactive)
GGAAGCAACUUGGAAUUUGTT against Ctnna3	0.886 (inactive)
CCUUCUGCGGCUCAGUCUATT against Bach2os	-0.199 (inactive)
GACCCUUUUCACCAAGACATT against Tecr	0.989 (inactive)
CGCAUAUAUGUGUGUCGCCTT against Tmem125	0.256 (inactive)
GCUGGAUGGCCGUUUCAAATT against Fancd2os	-0.00925 (inactive)
GGCAGACAGUCUAACAGAUTT against Krt6a	0.283 (inactive)
GGUUGUUACCUUACUGUACTT against Olfr532	0.952 (inactive)
GGUUUUGGACCAGAUGAGCTT against Abi3	0.0276 (inactive)
GCAGAGAUAAAUUGGAAAGTT against Art2b	0.292 (inactive)
GGAGAAAGUCAAGACCCUCTT against Jund	0.473 (inactive)
GCGAAUUCGAAAGCUAUGATT against Arhgef10	-2.19 (active)
CCCACCUUCAAGCAAGAACTT against Ifnk	-2.51 (active)
GACAAGAACCCGGAUAAUATT against Dnajb2	-0.229 (inactive)
GGUUAUAGCUUCAAUAGCUTT against Bphl	-0.61 (inactive)
GCUAAGGCUUGGAAUGACATT against Maged1	-0.105 (inactive)
GGACUCUUUUCUACGUGGATT against Klhl1	2.54 (active)
GGUUCAACAAAACAGGCUUTT against Serpina1f	-1.01 (inactive)
GGUUCUAGGACCUAUUUUGTT against Cep57	1.87 (inactive)

Sequence	z-score
GGAUCAACAUGGUCUCCUCTT against Stambpl1	-1.63 (inactive)
GGUGUAGAAUAGGACAAAUTT against Ntsr2	0.43 (inactive)
GGACAACAAAGGGAGAUUCTT against Kctd12b	1.43 (inactive)
GGAUAUGCCUCCCUUGAUGTT against Gstt3	-2.4 (active)
GGAGGUCUACAUUUAUUAATT against Dera	1.31 (inactive)
GGUGGCACAUAAGAAAUCCTT against Trim66	-1.61 (inactive)
GGAGGAACAAUCAUCUAUATT against Ripk2	1.1 (inactive)
UUCAAAUAAACUCUCUGCUTT against Krtap31-2	0.802 (inactive)
GGCGGUGAUCCAGGGUUUATT against Klc2	2.62 (active)
GGCUAAAUUCUACUUGAUATT against Ppfibp1	-1.89 (inactive)
UCAUUAGUAUCCUCCGUAUTT against Olfr919	0.27 (inactive)
GGAAAUCAGUGAACAUCUUTT against Tshr	0.525 (inactive)
GACGAUCAAGAUAUGAUGGTT against Olfr196	0.259 (inactive)
CCCUCUGAACUAUAUGACUTT against Olfr700	-1.09 (inactive)
GGUAGACAAGAUCAUCGGATT against Dsc3	0.711 (inactive)
GCACCUCCUGGGAUUACAUTT against Crp	0.412 (inactive)
GGGUCCUCUGAAAGUUACCTT against Fndc5	0.497 (inactive)
CCAAUUGAAACUCUUUUCCTT against Thada	0.562 (inactive)
GGAUCAAGCCGAACAGUUCTT against Pigk	2.34 (active)
GGACAUUUUCAAACAAGGCTT against Mthfs	-1.07 (inactive)
GGUGGAGGAUUUUUCAGAUTT against Hs6st2	2.42 (active)
GGCCGAAUCACAGAAACUCTT against Mrps18a	1.87 (inactive)

Sequence	z-score
CCGCCAGGGAAACAAAUACTT against Zfp414	-1.21 (inactive)
GCAGGUCUAAUAAUGGUCATT against Syt12	-0.536 (inactive)
GCCAAUAUUUGUUUUUGAGTT against Ranbp3l	0.0685 (inactive)
GUCCCACUCAGGAGAAUUUTT against Lrrc61	0.917 (inactive)
GGACCUGGUCACCAUCUUGTT against Tram2	-0.3 (inactive)
GGCAAUUCAAACAAUGCAGTT against Orm1	-1.41 (inactive)
GGUGAAGCUCACCAACAAUTT against Tbx20	0.301 (inactive)
GCAUUGACAAGAUAUCUAATT against Abhd17c	1.74 (inactive)
GCUAGAUCCAUCCAUAUAGTT against Misp	-1.26 (inactive)
GCCAUUCACUUAAUUCAGUTT against H2ac8	-1.32 (inactive)
GGAUUGCUGUAAAAUACAATT against Cdkn2aipnl	2.16 (active)
GGAUGUUCUACUGCUACACTT against Dtwd1	-0.706 (inactive)
GUCCUCCAUGAAGAAGCUCTT against Prm3	-0.953 (inactive)
CCCUAAUUCAUUAGCUAUATT against Dhdds	0.111 (inactive)
CGACCAUACGAAUGCGGCATT against Zfp865	0.498 (inactive)
UCUACAGGACUAUUAGAUUTT against Wnt6	0.563 (inactive)
GCAACCGCGUCACAUUGAATT against Bicc1	0.655 (inactive)
GGGCCAUUGUCAAGGUGAUTT against Olfr632	-0.408 (inactive)
GGCUGUUCCAGAGAUUGUGTT against Mela	-0.29 (inactive)
GGAACUGUCCGAUCUUAGATT against Prrg4	-1.88 (inactive)
